# Source: the supplement of paper PMC3334620
# Whole data set: some 33,000 sequences, median “E-score (-0.5 to 0.5)” near -0.01, cut for the highest 2% near 0.26. The list comes from a sample in which the highest values are over-represented; it also holds similar and randomly drawn sequences.
# Target: Ste12 (UniProt P13574)
# Experiment: PBM E-score (8-mer binding enrichment) (E-score (-0.5 to 0.5)); higher = stronger / more preferred TF binding
# Conditions: protein concentration: 200 nM; construct: GST-DNA-binding domain
# Procedure, shortened: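 For each ungapped eight-base word taken together with its reverse complement, the Universal PBM Analysis Suite assigned an E-score. Binding data came from GST-tagged yeast transcription factors, applied at about 100-200 nM, on universal all-10-mer Agilent arrays made double-stranded by primer extension. Fluorescent anti-GST marked bound protein, and scans were normalised with masliner.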
# UniProt P13574, sequence (P13574 whole entry): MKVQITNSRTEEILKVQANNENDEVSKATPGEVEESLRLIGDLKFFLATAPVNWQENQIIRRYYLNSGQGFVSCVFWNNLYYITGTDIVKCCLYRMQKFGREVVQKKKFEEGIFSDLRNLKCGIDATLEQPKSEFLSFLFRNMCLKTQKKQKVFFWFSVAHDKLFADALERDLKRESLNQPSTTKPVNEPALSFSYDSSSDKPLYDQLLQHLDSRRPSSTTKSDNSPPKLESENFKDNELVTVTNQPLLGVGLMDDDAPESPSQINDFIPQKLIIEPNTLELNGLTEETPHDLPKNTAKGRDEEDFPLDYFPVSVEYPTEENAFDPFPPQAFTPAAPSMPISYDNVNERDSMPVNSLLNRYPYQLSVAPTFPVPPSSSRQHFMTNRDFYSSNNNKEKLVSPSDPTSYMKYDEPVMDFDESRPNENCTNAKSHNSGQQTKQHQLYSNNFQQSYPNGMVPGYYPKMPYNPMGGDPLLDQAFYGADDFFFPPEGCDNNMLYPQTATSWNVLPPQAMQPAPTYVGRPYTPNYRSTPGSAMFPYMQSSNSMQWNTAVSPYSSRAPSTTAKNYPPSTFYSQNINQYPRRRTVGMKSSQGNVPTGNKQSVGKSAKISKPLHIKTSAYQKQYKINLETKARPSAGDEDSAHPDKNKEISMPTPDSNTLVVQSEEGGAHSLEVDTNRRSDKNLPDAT
row,Sequence,PBM E-score
1,ACGTTTCC,-0.0394
2,GAGTAAGC,-0.0348
3,ATTTACAC,0.18
4,TCCTGAAA,0.25
5,TCTTCTCA,0.019
6,CTGTGCAA,-0.101
7,ATCTCAAG,0.0665
8,ACCGCCCT,-0.00709
9,GATTTAAA,0.113
10,ACCAACCT,0.0089
11,ATTAATTC,0.308
12,ATTTGTTA,0.274
13,CCCGCGCC,0.168
14,AGTTTGAA,0.174
15,AAACGAAA,0.248
16,TAAAACAA,0.261
17,ATGATAAA,0.209
18,CTGTGAGA,-0.0675
19,CGAGGTAC,-0.0522
20,CTCCTGGA,-0.166
21,GGTTTCAA,0.416

row,Sequence,PBM E-score
1,GCTTAAAA,0.31
2,CGCAAGGC,0.049
3,ACCACTTG,0.0214
4,CCTGAAAG,-0.179
5,CTCATAAA,-0.00236
6,ATGAAACG,0.484
7,CGCTCAAC,-0.108
8,ACTGAGGG,-0.101
9,ATGATGGG,-0.0865
10,AGTTTCTC,-0.0852
11,CAAACATA,0.23
12,CCATGCCC,-0.0778
13,ATCCGATG,0.277
14,CAATTAGA,0.102
15,GCCGCCCC,0.307
16,AAAAGTGG,0.139
17,ATAAAAAT,0.241
18,AACAAGTT,0.154
19,TAACATGA,0.098
20,ACAGGTCT,-0.267
21,AATTAAGT,0.118

row,Sequence,PBM E-score
1,AAGTTGCA,-0.0946
2,CCCATCAG,-0.193
3,AACTTTCT,0.128
4,AAATAATA,0.257
5,AAAAATCA,0.254
6,AACGCTTA,-0.0484
7,CGATACAA,0.0267
8,CATGTAAA,0.027
9,ACGTGAAT,0.0319
10,AAACCGCC,0.212
11,AAAGTCGC,0.282
12,GCTTGTGA,-0.0847
13,GAGAGTAA,0.142
14,TACTATCA,0.13
15,AATATGAC,0.0945
16,GACTTGCC,-0.305
17,AAATTCTC,0.105
18,CTAGAATA,0.171
19,TGATGAAA,0.258
20,AAAGAAAG,0.19
21,ATTATTAC,0.269

row,Sequence,PBM E-score
1,AGCCATGG,-0.192
2,AATGTTTC,0.318
3,GATAAAAA,0.277
4,CTGACCGC,0.123
5,GCTGAAAC,0.485
6,CAGTTACA,0.0929
7,CAAGGAGG,-0.075
8,GTCCATAA,-0.172
9,ACGCTTGC,-0.116
10,ACGCTGAC,-0.194
11,TGATCAAA,0.156
12,GGTTACAA,0.284
13,TTTCAAAA,0.343
14,AATAGTTG,0.255
15,AAAAAATT,0.197
16,ACTCGAAT,-0.144
17,GTTTGTTA,0.169
18,CCCCTAGG,-0.254
19,AATGAATC,0.16
20,AACTGAAG,0.158
